Shown are actives, neighbours in structure and some others; about 2% of the full set was active somewhere.
M4 antag – human M4 muscarinic receptor antagonists, primary screen, CHO cells, Fluo-8 calcium fluorescence. CHO-hM4 cells, ACh EC80. inhibition, % at 3 µM. AID 624125, 2012. Muscarinic acetylcholine receptor M4 (Homo sapiens), P08173. 360,000 tested, 0.73% active;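 active = inhibition above its plate's cutoff, the mean inhibition of sample wells plus 3 SD, cut at about 27% in these data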;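 also: 0% = acetylcholine EC80 with DMSO and 100% = DMSO without agonist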
Target sequence (P08173 whole entry, looked up): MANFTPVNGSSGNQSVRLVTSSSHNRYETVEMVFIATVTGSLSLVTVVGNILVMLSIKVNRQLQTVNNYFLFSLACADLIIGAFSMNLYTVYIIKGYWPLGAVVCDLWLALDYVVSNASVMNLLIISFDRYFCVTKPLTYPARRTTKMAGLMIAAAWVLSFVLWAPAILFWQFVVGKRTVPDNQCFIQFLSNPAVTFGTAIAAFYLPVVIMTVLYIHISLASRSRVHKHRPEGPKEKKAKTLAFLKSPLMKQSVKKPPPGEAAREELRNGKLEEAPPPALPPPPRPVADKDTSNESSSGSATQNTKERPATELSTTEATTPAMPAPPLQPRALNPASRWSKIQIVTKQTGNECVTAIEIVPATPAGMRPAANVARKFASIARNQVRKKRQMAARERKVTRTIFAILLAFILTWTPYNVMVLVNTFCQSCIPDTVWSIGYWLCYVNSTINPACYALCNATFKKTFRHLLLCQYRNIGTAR
CHO-K1 Ca PAM – nonselective calcium activators in parental CHO-K1 cells, primary screen, counter-screen for M1 PAM project, cell-based, Fluo-8 calcium fluorescence, full deck, 1536-well; ATP EC20; 0% at ATP EC20, 100% at ATP max; activation, % at 3 µM; 360,000 tested, 0.02% active;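 active = activation above the run cutoff, the mean activation of all test compounds plus 3 SD, cut at about 40% in these data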;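 also: peak over basal fluorescence ratio in a 140 s read after ATP addition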
M4 PAM – human M4 muscarinic receptor positive allosteric modulators, primary screen, CHO-K1 cells, Fluo-8 calcium fluorescence; Muscarinic acetylcholine receptor M4 (Homo sapiens), P08173; CHO-K1 hM4/Gqi5, ACh EC20; 0% = ACh EC20, 100% = maximal ACh; activation, % at 3 µM; 360,000 tested, 0.4% active;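 active = activation above its plate's cutoff, the mean activation of sample wells plus 3 SD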
CHO-K1 Ca antag – M1 antagonist counterscreen hit in parental CHO-K1 cells; inhibition, % at 3 µM; AID 602250; 360,000 tested, 0.6% active; ATP-induced calcium, Fluo-8 fluorescence;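 active = inhibition above a per-plate cutoff, the plate's mean sample inhibition plus 3 SD, cut at about 24% in these data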;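 also: 0% = DMSO plus EC80 ATP and 100% = DMSO alone without ATP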
M4 ag – human M4 muscarinic receptor agonists, primary screen, CHO-K1 cells, Fluo-8 calcium fluorescence. Muscarinic acetylcholine receptor M4 (Homo sapiens), P08173. CHO-K1 hM4/Gqi5; vehicle 0%, full acetylcholine response 100%. activation, % at 3 µM. 360,000 tested, 0.14% active. AID 624127, 2012;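 active = activation above the run mean over all test wells plus 3 SD, cut at about 32% in these data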;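 also: peak over basal fluorescence ratio per well then scaled between controls; 0% = DMSO wells and 100% = acetylcholine at EC100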
CHO-K1 Ca ag – counter-screen for M1 agonists: effect in parental CHO-K1 cells; 360,000 tested, 0.48% active; Fluo-8 calcium fluorescence; scaled to maximal ATP response, vehicle zero; activation, % at 3 µM; AID 602248, 2012; in the data active = activation above about 15%;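 also: untransfected CHO-K1 host cells lacking M1 receptor as counterscreen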
An asterisk follows results filed as active; nt = not tested or not shown.

SMILES	M4 antag	CHO-K1 Ca PAM	M4 PAM	CHO-K1 Ca antag	M4 ag	CHO-K1 Ca ag
Cc1cc(C)nc(NCCCc2ccccc2)n1	-7.6	24.3	9.4	-9.6	-0.4	0.7
NS(=O)(=O)c1ccc(CNC(=O)c2cc(-c3cccs3)nc3ccccc23)cc1	30.0*	-8.1	-20.4	-1.2	16.1	6.0
Cc1cccc(C2(c3cccc(C)c3)CC2C(=O)Nc2ccc([N+](=O)[O-])cc2O)c1 (centres undefined)	27.2*	-11.2	-13.1	25.6*	6.8	6.4
COc1ccc(/C=C/c2cc(C(=O)O)c3ccccc3n2)cc1	8.6	4.8	-2.6	1.8	18.3	21.3*
Cc1ccc(OCC(=O)NC(=S)Nc2ccc3c4c(cccc24)CC3)cc1	-3.6	8.3	-1.4	-9.7	0.6	2.0
COc1ccc(CCN2C(=O)CCC3=C2CCCC3=O)cc1OC	-5.5	2.0	-5.3	3.6	-0.3	0.9
O=C(O)CCC(=O)NNc1nc2ccccc2nc1-c1ccccc1	0.6	-8.2	6.2	11.0	1.1	0.4
CN1CCCC(OC(=O)c2ccccc2F)C1 (centres undefined)	-3.3	0.1	-10.9	-5.2	1.5	0.8
CN(CC(=O)N1CCN(C2CCCCC2)CC1)S(=O)(=O)c1cccc2nsnc12	29.1*	-2.1	1.0	3.5	2.0	0.2
CCOC(=O)c1c(N2C(=O)Nc3cc(Cl)c(Cl)cc3N2O)sc2c1CCCCC2	-1.6	11.8	-0.2	-6.4	-1.4	-0.2
Cc1c(OCC(=O)N(C)C)ccc2c3c(c(=O)oc12)CCCCC3	-1.6	-12.8	-2.8	25.2*	3.1	0.7
COc1cccc(NC(=S)N(Cc2ccc(C(=O)O)cc2)Cc2ccc(OC)c(OC)c2)c1	8.8	4.0	19.7*	-2.4	1.0	-0.1
CCC(=O)NC(=S)Nc1ccc(N2CCN(C(=O)c3ccc(Cl)cc3)CC2)cc1	-4.8	-0.4	-8.2	-7.9	17.6	11.0
OC(CCN1CCCC1)(c1ccccc1)C1CCCCC1 (centres undefined)	98.6*	21.3	-16.7	-9.3	1.3	0.6
CCOC(=O)[C@@H]1[C@H]2COc3cc(OC)ccc3[C@H]2N2C(=O)N(c3ccc(C(F)(F)F)cc3)C(=O)[C@]12C	9.4	-19.6	-9.0	33.0*	17.1	7.7
O=C(Cn1cnc2ccccc2c1=O)NCCCN1CCCC1=O	-6.1	-2.8	-2.3	-8.4	0.4	0.0
O=C(Cc1cn(Cc2cccc(Cl)c2)c2ccccc12)N1CCCCCC1	-2.8	20.7	-4.5	-14.9	-2.6	1.6
CC(NC(=O)c1ccccc1NC(=O)CN1CCN(c2ccccc2O)CC1)c1ccccc1 (centres undefined)	5.8	20.8	-5.3	-20.5	13.3	4.4
Cc1ccc([C@H]2C[C@@H](O)[C@H](n3cc(C4CC4)nn3)CN2Cc2cccs2)cc1	-28.5	-1.7	16.8*	-2.9	-0.3	0.2
O=C(C/C=N\OCc1ccc([N+](=O)[O-])cc1)Nc1ccc(F)cc1F	-7.7	11.8	-5.7	4.0	4.3	29.4*
Cc1cccc(NS(=O)(=O)c2c(C)[nH]c(C)c2C(=O)N2CCCC2)c1	-2.3	-12.4	-5.9	-0.1	0.8	0.2
COc1ccc(C(CNC(=O)COc2cc(C)c(Cl)c(C)c2)N2CCCCC2)cc1 (centres undefined)	7.0	22.4	-7.5	-9.3	1.2	2.0
Cc1ccc(CS(=O)(=O)c2ncc(Cl)c(C(=O)Nc3ccc(OC(F)F)cc3)n2)cc1	55.8*	-27.8	-8.4	23.8*	5.0	-0.7
CCCOC(=O)/C=C/c1c(C)[nH]c(=O)[nH]c1=O	2.0	-12.1	-1.0	13.4	-0.3	-0.7
Cc1ccc(N/C(SCc2ccccc2C)=C(/C#N)C(=O)NCc2ccco2)cc1C	26.5*	4.9	-20.7	5.6	0.2	1.9
SMILES	M4 antag	CHO-K1 Ca PAM	M4 PAM	CHO-K1 Ca antag	M4 ag	CHO-K1 Ca ag
CC(C)Cn1c(-c2csc3c2CCCC3)n[nH]c1=S	29.9*	-14.6	-16.2	15.1	-1.8	-0.3
Cc1ccc(-c2csc(N3CCC[C@@H]3C(=O)NCCn3c(-c4ccncc4)nc4ccccc43)n2)cc1	47.8*	-15.2	-16.3	10.3	12.6	5.9
COc1ccc(NC(=O)COc2ccccc2Cc2ccccc2)cc1S(N)(=O)=O	21.1	-1.8	-7.3	48.1*	14.8	18.1*
COC(=O)c1c(NC(=O)c2cccc([N+](=O)[O-])c2)sc(C(N)=O)c1C	-3.5	-9.6	2.0	28.6*	0.1	-0.7
CCCn1c(N)c(C(=O)CSc2nnc3ccccn23)c(=O)n(C)c1=O	-0.4	-27.2	27.2*	13.3	2.0	-0.1
Cc1ccc(C(=O)N2CCN(c3ncccn3)CC2)cc1	-4.1	21.1	-0.7	-10.9	1.5	2.2
CNC(=O)c1cc(Oc2ccc(NC(=O)c3[nH]c(-c4ccccc4)c4c3C(=O)N(C)C4=O)cc2)ccn1	-11.0	-0.7	23.1*	-14.9	0.8	0.1
CCOc1ccc(NC(=O)CCN2CCN(S(=O)(=O)c3cc(Cl)ccc3OC)CC2)cc1	2.4	41.3*	-3.2	-19.7	5.9	3.7
O=c1[nH]c(=S)[nH]c2c1[C@H](CCc1cccc(Cl)c1)O[C@H](C1CCCC1)C2	-8.5	40.6*	2.4	-31.5	1.4	1.9
CC(=O)c1c(N2CCCC2)nc(=S)n(-c2ccccc2)c1C	47.5*	10.1	-16.8	-17.9	0.9	-0.4
CN(c1ccccc1)S(=O)(=O)c1cccc(C(=O)NCc2ccccc2CN2CCCC2)c1	11.2	14.3	-9.4	-14.2	2.1	0.9
Cc1cc(/C=N/NC(N)=S)c(C)n1-c1ccc(Br)cc1	5.8	11.9	-3.3	-11.8	-1.3	-0.3
OCCN1CCN(CC/C=C2/c3ccccc3CSc3ccccc32)CC1	8.2	23.3	-7.0	-6.5	4.3	2.1
Cc1cnc(NS(=O)(=O)c2ccc(N)cc2)nc1-c1ccccc1O	-0.4	3.7	-0.2	1.6	-0.6	-0.4
COc1cc(CN(C(=O)c2cccs2)C2CCS(=O)(=O)C2)cc(OC)c1OC (centres undefined)	3.5	-2.3	0.7	-3.0	1.4	0.2
COc1ccc(CCNc2nc(C)nc3c2oc2ccccc23)cc1OC	22.7	-0.5	-17.1	16.3	21.1	12.5
CN(c1ccccc1)S(=O)(=O)c1ccc(C(=O)NCc2ccccc2CN2CCCC2)cc1	1.1	-12.7	-10.6	9.7	2.9	17.2*
Cc1cc(Nc2ccccc2)nc(NCc2ccccc2)n1	21.9	2.1	-11.4	27.1*	12.8	9.9
COc1ccc(NC(=O)COC(=O)CC2CC3CCC2C3)c([N+](=O)[O-])c1 (centres undefined)	1.2	19.8	21.1*	-7.4	0.2	0.2
